# From PubChem BioAssay (EPA / NIEHS)
# Inconclusive results are not listed. Some compounds were tested as several samples or in several runs, with calls that do not always agree. Calls of active or inactive are those of the source. How the source made its calls, unless noted: active means hit-call score of the fitted dose curve at least 0.9, where 1 is the maximum; inconclusive means response in the unintended direction; inactive means score below 0.9.
# Columns and labels:
# [1] = ATG_FoxO_CIS: Attagene CIS-FACTORIAL HepG2 Assay for human Forkhead box O (FoxO) (AID 2282943; active means hit-call score of the fitted dose curve at least 0.9, where 1 is the maximum; inactive means score below 0.9); conditions: HepG2 Attagene cis-reporter, FoxO element, mRNA; actives raise or lower the signal
# In short: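 Values reflect reporter mRNA induction or loss in HepG2 cells 24 h post-dosing, fitted bidirectionally with DMSO as negative control and baseline. Detection used RT-PCR and fluorescence capillary electrophoresis.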
# [2] = ATG_GRE_CIS: Attagene CIS-FACTORIAL HepG2 Assay for human Glucocorticoid Response Elements (GRE) (AID 2282947; active means hit-call score of the fitted dose curve at least 0.9, where 1 is the maximum; inactive means score below 0.9); conditions: HepG2 GRE cis-reporter, Attagene multiplex mRNA; actives raise or lower the signal
# In short: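 Cells (HepG2) bearing transfected cis-promoter reporter transcription units were treated with chemical for 24 hours. Reporter mRNA was measured via RT-PCR with capillary electrophoresis, and activity was fitted in both directions relative to DMSO.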
# [3] = target: Hypoxia-inducible factor 1-alpha (Homo sapiens) (UniProt Q16665); test: ATG_HIF1a_CIS: Attagene CIS-FACTORIAL HepG2 Assay for human Hypoxia Inducible Factor 1 (HIF1A) (AID 2282951; active means hit-call score of the fitted dose curve at least 0.9, where 1 is the maximum; inactive means score below 0.9); conditions: HepG2 Attagene cis-factorial HIF1a reporter transcription; actives raise or lower the signal
# Sequence of Hypoxia-inducible factor 1-alpha (Homo sapiens) (Q16665 whole entry, looked up, the tested form may be a part): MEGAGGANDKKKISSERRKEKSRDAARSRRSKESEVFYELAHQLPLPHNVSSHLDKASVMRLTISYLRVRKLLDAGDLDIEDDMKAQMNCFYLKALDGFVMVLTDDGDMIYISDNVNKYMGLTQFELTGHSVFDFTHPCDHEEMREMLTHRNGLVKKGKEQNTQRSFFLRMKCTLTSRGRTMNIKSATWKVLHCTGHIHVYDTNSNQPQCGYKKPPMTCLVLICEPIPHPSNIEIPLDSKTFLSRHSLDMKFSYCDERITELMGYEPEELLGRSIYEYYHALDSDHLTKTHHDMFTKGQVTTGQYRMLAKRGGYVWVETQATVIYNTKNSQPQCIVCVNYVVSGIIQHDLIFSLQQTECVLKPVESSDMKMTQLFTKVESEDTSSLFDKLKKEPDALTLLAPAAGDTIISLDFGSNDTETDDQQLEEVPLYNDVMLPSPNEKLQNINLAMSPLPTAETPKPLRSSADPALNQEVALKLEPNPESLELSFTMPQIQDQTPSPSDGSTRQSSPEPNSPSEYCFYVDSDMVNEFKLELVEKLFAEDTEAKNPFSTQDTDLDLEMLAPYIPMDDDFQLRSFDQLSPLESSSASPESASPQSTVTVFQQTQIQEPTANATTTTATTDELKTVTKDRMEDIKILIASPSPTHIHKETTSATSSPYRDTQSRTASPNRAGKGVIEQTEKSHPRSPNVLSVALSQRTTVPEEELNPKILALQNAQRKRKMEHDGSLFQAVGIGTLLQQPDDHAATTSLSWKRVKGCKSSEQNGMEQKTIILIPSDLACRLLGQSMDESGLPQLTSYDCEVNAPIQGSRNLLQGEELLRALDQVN
# In short: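 Transient MRTU transfection of human HepG2 liver cells, 24 h compound treatment, then total RNA isolation, oligo(dT) reverse transcription, PCR amplification, fluorescent labelling and capillary electrophoresis of reporter fragments. Gain or loss relative to DMSO.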
# [4] = ATG_PBREM_CIS: Attagene CIS-FACTORIAL HepG2 Assay for human Phenobarbital-responsive Enhancer Module (PBREM) (AID 2282955; active means hit-call score of the fitted dose curve at least 0.9, where 1 is the maximum; inactive means score below 0.9); conditions: HepG2 PBREM cis-reporter, Attagene multiplexed transcription; actives raise or lower the signal
# In short: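 Endogenous transcription factors in human liver HepG2 cells drive a PBREM cis-element reporter, whose transcript level after 24 h treatment is quantified by RT-PCR with capillary electrophoresis; activity fitted in both directions against DMSO.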
# [5] = ATG_RORE_CIS: Attagene CIS-FACTORIAL HepG2 Assay for human RAR-related Orphan Receptor Element (RORE) (AID 2282959; active means hit-call score of the fitted dose curve at least 0.9, where 1 is the maximum; inactive means score below 0.9); conditions: HepG2 Attagene cis-factorial RORE reporter, mRNA; actives raise or lower the signal
# In short: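 Transient MRTU transfection of human HepG2 liver cells (FuGene 6); 24 h compound exposure; TriZol RNA, oligo(dT) RT, PCR, FAM labeling, HpaI cut, CE fragment analysis. DMSO = negative control/baseline.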
# [6] = target: Hepatocyte nuclear factor 4-alpha (Homo sapiens) (UniProt P41235); test: ATG_HNF4a_TRANS: Attagene TRANS-FACTORIAL HepG2 Assay for human Hepatocyte Nuclear Factor 4 alpha (HNF4a) (AID 2282982); conditions: HepG2 HNF4a transactivation reporter, mRNA readout
# Sequence of Hepatocyte nuclear factor 4-alpha (Homo sapiens) (P41235 whole entry, looked up, the tested form may be a part): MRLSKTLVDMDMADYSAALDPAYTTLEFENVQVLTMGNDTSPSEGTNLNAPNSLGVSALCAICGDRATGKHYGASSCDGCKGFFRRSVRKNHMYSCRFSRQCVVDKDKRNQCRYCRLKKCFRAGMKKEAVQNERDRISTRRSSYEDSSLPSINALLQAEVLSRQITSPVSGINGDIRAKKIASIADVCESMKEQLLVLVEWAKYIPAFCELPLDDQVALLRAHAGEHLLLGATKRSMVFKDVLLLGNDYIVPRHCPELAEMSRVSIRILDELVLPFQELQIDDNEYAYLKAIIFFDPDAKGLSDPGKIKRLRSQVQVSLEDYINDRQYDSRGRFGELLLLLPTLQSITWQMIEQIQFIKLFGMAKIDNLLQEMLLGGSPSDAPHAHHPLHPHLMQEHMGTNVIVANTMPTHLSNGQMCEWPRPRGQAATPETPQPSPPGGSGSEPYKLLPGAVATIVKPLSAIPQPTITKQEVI
# In short: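 In this trans-factorial format, a chimeric HNF4a-GAL4 fusion drives a GAL4-UAS reporter in transfected HepG2 liver cells. After 24 h treatment, reporter mRNA induction is measured by RT-PCR with capillary electrophoresis, relative to DMSO.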
# [7] = ATG_M_06_TRANS: Attagene TRANS-FACTORIAL HepG2 Assay for M06 Transcription Factor (Internal Marker) (AID 2282983); conditions: HepG2 Attagene TRANS M06 internal marker reporter
# In short: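 Background control endpoint: reporter mRNA from transiently transfected HepG2 after 24 h dosing, detected by RT-PCR with capillary electrophoresis fluorescence. Analysed for gain versus DMSO.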
# [8] = ATG_NRF2_ARE_CIS: Attagene CIS-FACTORIAL HepG2 Assay for human Nuclear Factor Erythroid 2 Related Factor 2 (NFR2) response to Antioxidant Response Elements (ARE) (AID 2282992; active means hit-call score of the fitted dose curve at least 0.9, where 1 is the maximum; inactive means score below 0.9); conditions: HepG2 Attagene ARE/NRF2 reporter, transcription factor activity; actives raise or lower the signal
# In short: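 Using transiently transfected HepG2 cells exposed for 24 h, reporter mRNA levels were determined by RT-PCR with fluorescent primer extension and capillary electrophoresis, analysed for gain or loss of signal against DMSO.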
# [9] = target: human Peroxisome Proliferator-activated Receptor alpha (PPARa), PPARA (gene 5465) (UniProt Q07869); test: ATG_PPARa_TRANS: Attagene TRANS-FACTORIAL HepG2 Assay for human Peroxisome Proliferator-activated Receptor alpha (PPARa) (AID 2283001)
# Sequence of human Peroxisome Proliferator-activated Receptor alpha (PPARa), PPARA (gene 5465) (Q07869 whole entry, looked up): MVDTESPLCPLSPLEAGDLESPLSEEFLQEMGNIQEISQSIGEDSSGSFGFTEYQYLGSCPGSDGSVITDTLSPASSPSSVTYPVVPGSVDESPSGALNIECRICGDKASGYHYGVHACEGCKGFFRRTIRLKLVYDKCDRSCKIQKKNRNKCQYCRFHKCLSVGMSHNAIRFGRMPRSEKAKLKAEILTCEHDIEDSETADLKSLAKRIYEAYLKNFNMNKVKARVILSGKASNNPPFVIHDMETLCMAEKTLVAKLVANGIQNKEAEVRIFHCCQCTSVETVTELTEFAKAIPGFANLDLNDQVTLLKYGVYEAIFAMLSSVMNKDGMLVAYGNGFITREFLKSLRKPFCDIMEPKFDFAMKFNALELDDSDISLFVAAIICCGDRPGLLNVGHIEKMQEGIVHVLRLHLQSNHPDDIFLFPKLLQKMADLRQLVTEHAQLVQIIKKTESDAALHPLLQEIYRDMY
# In short: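 Cells (HepG2) are transfected with multiple reporter transcription units, exposed to chemical for 24 h, then total RNA is reverse-transcribed and amplified. Labelled products are quantified by capillary electrophoresis; induction is referenced to DMSO.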
# [10] = target: Nuclear receptor subfamily 1 group I member 2 (Homo sapiens) (UniProt O75469); test: ATG_PXR_TRANS: Attagene TRANS-FACTORIAL HepG2 Assay for human Pregnane X Receptor (PXR) (AID 2283008)
# Sequence of Nuclear receptor subfamily 1 group I member 2 (Homo sapiens) (O75469 whole entry, looked up, the tested form may be a part): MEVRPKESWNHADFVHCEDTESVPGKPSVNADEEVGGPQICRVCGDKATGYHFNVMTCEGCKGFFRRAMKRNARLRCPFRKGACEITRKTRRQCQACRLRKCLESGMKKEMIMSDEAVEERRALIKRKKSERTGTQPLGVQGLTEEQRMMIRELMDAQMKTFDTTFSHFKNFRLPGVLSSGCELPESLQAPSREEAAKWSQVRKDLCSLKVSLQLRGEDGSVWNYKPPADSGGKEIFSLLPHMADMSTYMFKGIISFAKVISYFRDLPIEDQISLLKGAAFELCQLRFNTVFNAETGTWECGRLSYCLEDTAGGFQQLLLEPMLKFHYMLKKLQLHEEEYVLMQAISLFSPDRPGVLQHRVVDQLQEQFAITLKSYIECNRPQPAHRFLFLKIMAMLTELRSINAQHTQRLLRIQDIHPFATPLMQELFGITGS
# In short: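 Multiplexed TRANS reporter panel in HepG2; this component tracks PXR-Gal4-driven reporter mRNA after 24 h dosing, measured by RT-PCR with capillary electrophoresis fluorescence, fitted against DMSO.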
# [11] = target: Retinoic acid receptor RXR-alpha (Homo sapiens) (UniProt P19793); test: ATG_RXRa_TRANS: Attagene TRANS-FACTORIAL HepG2 Assay for human Retinoid X Receptor alpha (RXRa) (AID 2283012)
# Sequence of Retinoic acid receptor RXR-alpha (Homo sapiens) (P19793 whole entry, looked up, the tested form may be a part): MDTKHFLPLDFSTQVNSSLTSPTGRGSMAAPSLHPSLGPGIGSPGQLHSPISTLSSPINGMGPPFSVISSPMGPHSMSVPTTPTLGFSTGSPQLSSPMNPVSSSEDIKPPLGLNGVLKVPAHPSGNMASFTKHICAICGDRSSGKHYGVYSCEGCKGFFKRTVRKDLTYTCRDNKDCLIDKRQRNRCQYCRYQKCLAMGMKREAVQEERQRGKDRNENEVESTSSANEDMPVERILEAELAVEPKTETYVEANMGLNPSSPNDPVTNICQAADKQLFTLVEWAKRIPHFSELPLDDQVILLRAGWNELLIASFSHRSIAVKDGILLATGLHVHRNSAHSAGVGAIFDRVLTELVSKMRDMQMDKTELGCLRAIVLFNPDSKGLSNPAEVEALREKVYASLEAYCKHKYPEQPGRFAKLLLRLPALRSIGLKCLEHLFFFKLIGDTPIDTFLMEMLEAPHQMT
# In short: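 Measures exogenous chimeric NR-GAL4 activity in transfected HepG2 liver cells after 24 h of dosing. Induced reporter mRNA was detected by RT-PCR with capillary electrophoresis, and gain of signal was analysed against DMSO.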
# [12] = target: Cellular tumor antigen p53 (Homo sapiens) (UniProt P04637); test: TOX21_p53_BLA_p2_ratio: Tox21 HCT-116 p53 Agonism Beta-lactamase Assay, Ratio, Phase 2 (AID 2283592)
# Sequence of Cellular tumor antigen p53 (Homo sapiens) (P04637 whole entry, looked up): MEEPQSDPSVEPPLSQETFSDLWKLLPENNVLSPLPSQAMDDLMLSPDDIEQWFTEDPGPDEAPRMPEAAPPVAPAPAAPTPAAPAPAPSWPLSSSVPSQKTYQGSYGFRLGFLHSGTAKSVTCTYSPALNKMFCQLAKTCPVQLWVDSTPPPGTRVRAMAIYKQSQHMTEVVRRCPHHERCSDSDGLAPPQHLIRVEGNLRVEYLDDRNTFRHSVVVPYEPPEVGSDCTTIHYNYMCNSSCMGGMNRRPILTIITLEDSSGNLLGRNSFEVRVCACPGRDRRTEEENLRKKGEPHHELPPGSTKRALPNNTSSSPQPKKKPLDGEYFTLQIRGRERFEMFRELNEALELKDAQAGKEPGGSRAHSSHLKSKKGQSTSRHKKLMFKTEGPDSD
# In short: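 Plated HCT116 p53-bla cells (4000/well) received compound after 5 h, then 16 h at 37C/5% CO2. CCF4-AM added, 2 h RT. Ratio of 460 to 530 nm emission taken as the p53 reporter signal.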
# [13] = target: Cellular tumor antigen p53 (Homo sapiens) (UniProt P04637); test: TOX21_p53_BLA_p3_ratio: Tox21 HCT-116 p53 Agonism Beta-lactamase Assay, Ratio, Phase 3 (AID 2283596)
# In short: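 Cells were seeded at 4000/well, rested 5 h at 37C, then dosed with DMSO compound solutions (217-fold dilution) for 16 h. CCF4-AM substrate was loaded for 2 h at room temperature, and the 460/530 nm emission ratio was fitted for gain of signal versus DMSO.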
# [14] = target: Cellular tumor antigen p53 (Homo sapiens) (UniProt P04637); test: TOX21_p53_BLA_p5_ratio: Tox21 HCT-116 p53 Agonism Beta-lactamase Assay, Ratio, Phase 5 (AID 2283599)
# In short: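 HCT-116 cells carrying a p53-inducible beta-lactamase reporter were seeded at 4000 cells/well and dosed after 5 h with compound in DMSO (217-fold dilution). After 16 h at 37C, CCF4-AM substrate was added for 2 h, and the 460/530 nm emission ratio was scored as gain-of-signal versus DMSO.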
# [15] = TOX21_p53_BLA_p5_viability: Viability Assessment in the Tox21 HCT-116 p53 Agonism Beta-lactamase Assay, Phase 5 (AID 2283600)
# In short: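 Workflow: seed 4000 cells per well, wait 5 h, add compounds (DMSO, 217-fold dilution), incubate 16 h, load CCF4-AM 2 h, add CellTiter-Glo, read luminescence after 30 min.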
# [16] = target: Peroxisome proliferator-activated receptor gamma (Homo sapiens) (UniProt P37231); test: ATG_PPARg_TRANS: Attagene TRANS-FACTORIAL HepG2 Assay for human Peroxisome Proliferator-activated Receptor-gamma (PPARg) (AID 2283007)
# Sequence of Peroxisome proliferator-activated receptor gamma (Homo sapiens) (P37231 whole entry, looked up, the tested form may be a part): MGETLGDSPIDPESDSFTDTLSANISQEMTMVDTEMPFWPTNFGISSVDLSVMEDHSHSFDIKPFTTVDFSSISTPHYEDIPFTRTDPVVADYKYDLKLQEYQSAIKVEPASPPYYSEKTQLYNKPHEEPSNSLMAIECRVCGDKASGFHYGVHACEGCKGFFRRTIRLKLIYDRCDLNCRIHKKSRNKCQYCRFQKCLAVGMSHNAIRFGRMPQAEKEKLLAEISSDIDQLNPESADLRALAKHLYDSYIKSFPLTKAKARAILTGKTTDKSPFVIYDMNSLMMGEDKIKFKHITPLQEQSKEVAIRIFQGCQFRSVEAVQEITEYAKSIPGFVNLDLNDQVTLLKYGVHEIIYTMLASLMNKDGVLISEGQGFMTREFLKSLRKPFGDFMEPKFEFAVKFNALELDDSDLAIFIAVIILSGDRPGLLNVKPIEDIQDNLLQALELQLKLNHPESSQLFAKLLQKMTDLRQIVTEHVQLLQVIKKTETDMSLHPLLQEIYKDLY
# In short: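 Transient transfection of HepG2 with GAL4-UAS-driven reporter units; chemical dosing 24 h; total RNA → oligo(dT) RT → PCR with reporter primers → 6-FAM primer extension → HpaI digest 2 h 37 C → capillary electrophoresis. Positive direction vs DMSO.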
# [17] = target: human Thyroid Receptor alpha (THRa1), THRA (gene 7067) (UniProt P10827); test: ATG_THRa1_TRANS: Attagene TRANS-FACTORIAL HepG2 Assay for human Thyroid Receptor alpha (THRa1) (AID 2283014)
# Sequence of human Thyroid Receptor alpha (THRa1), THRA (gene 7067) (P10827 whole entry, looked up, the tested form may be a part): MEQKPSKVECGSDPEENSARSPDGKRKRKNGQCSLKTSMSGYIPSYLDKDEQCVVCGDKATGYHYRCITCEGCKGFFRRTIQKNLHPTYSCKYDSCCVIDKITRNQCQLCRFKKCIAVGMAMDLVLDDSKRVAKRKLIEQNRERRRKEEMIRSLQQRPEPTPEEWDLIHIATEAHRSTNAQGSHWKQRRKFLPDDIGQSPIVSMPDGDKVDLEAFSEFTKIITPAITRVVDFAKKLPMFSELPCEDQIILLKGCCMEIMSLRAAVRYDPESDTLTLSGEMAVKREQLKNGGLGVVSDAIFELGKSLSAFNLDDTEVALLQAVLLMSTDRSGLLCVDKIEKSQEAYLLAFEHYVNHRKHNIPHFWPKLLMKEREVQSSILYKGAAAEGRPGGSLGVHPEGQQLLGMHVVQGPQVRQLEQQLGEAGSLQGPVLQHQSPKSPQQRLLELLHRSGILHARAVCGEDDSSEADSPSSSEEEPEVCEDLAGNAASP
# In short: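 Reporter transcript induction, read by capillary electrophoresis of 6-FAM-labelled RT-PCR products, reflects activity of a transfected THRa1-Gal4 fusion in HepG2 liver cells. Cells were dosed for 24 h; activity was fitted in the positive direction against DMSO.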
# [18] = target: Cellular tumor antigen p53 (Homo sapiens) (UniProt P04637); test: TOX21_p53_BLA_p4_ratio: Tox21 HCT-116 p53 Agonism Beta-lactamase Assay, Ratio, Phase 4 (AID 2283601)
# In short: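 HCT116 cells carrying an inducible beta-lactamase reporter were plated at 4000 cells/well, rested 5 h, then exposed to compounds in DMSO (217-fold dilution) for 16 h at 37C. CCF4-AM substrate was loaded 2 h at room temperature; 460/530 nm emission ratio scored gain-of-signal versus DMSO.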
# [19] = target: Heat shock factor protein 1 (Homo sapiens) (UniProt Q00613); test: ATG_HSE_CIS: Attagene CIS-FACTORIAL HepG2 Assay for human Heat Shock Transcription Factor 1 (HSE) (AID 2282953; active means hit-call score of the fitted dose curve at least 0.9, where 1 is the maximum; inactive means score below 0.9); conditions: HepG2 HSE cis-reporter, Attagene RNA transcription; actives raise or lower the signal
# Sequence of Heat shock factor protein 1 (Homo sapiens) (Q00613 whole entry, looked up, the tested form may be a part): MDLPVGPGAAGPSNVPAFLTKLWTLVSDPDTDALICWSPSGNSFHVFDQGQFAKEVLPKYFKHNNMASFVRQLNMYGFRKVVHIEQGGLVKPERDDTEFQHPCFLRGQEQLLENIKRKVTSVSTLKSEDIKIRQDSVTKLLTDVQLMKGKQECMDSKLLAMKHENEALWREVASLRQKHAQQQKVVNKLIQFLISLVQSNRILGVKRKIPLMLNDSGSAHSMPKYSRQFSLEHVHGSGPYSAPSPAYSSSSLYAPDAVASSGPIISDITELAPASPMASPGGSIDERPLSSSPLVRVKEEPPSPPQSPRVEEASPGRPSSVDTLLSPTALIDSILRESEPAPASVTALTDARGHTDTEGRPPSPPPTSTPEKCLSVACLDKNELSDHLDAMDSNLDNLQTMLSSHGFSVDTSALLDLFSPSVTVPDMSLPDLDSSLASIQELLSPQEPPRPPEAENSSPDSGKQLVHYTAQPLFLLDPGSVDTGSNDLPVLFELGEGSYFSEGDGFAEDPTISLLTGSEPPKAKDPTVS
# In short: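 Cells were transfected with cis-element-driven reporter constructs, dosed for 24 h, then total RNA was reverse-transcribed and reporter cDNA amplified, FAM-labelled and digested with HpaI. Fragments were resolved by capillary electrophoresis; gain or loss was fitted against DMSO.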
# [20] = ATG_M_19_CIS: Attagene CIS-FACTORIAL HepG2 Assay for M19 Transcription Factor (Internal Marker) (AID 2282939; active means hit-call score of the fitted dose curve at least 0.9, where 1 is the maximum; inactive means score below 0.9); conditions: HepG2 Attagene CIS-FACTORIAL M19 internal marker reporter; actives raise or lower the signal
# In short: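 Background-control endpoint from a multiplexed HepG2 reporter panel. Cells carrying cis-regulated reporter constructs are treated 24 h, then reporter transcripts are amplified, fluorescently labelled and sized by capillary electrophoresis. DMSO defines baseline.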
smiles,measurement,setting,value
N#CCCCl,outcome,[1],inactive
same,outcome,[2],inactive
same,outcome,[3],inactive
same,outcome,[4],inactive
same,outcome,[5],inactive
same,outcome,[6],inactive
same,outcome,[7],inactive
same,outcome,[8],inactive
same,outcome,[9],inactive
same,outcome,[10],inactive
same,outcome,[11],inactive
same,outcome,[12],inactive
same,outcome,[13],inactive
same,outcome,[14],inactive
same,outcome,[15],inactive
c1ccc(Nc2ccc3ccccc3c2)cc1,outcome,[1],inactive
same,outcome,[2],inactive
same,outcome,[3],inactive
same,outcome,[4],inactive
same,outcome,[5],inactive
same,outcome,[6],inactive
same,outcome,[7],inactive
same,AC50,[8],37 µM (active)
same,outcome,[9],inactive
same,AC50,[16],18 µM (active)
same,AC50,[10],7.59 µM (active)
same,outcome,[11],inactive
same,outcome,[17],inactive
same,AC50,[12],74.9 µM (active)
same,outcome,[12],inactive
same,outcome,[13],inactive
same,outcome,[14],inactive
same,outcome,[15],inactive
same,AC50,[18],73.5 µM (active)
same,outcome,[18],inactive
CCC1CCC(=O)O1 (stereo unspecified),outcome,[2],inactive
same,outcome,[19],inactive
same,outcome,[5],inactive
same,outcome,[6],inactive
same,outcome,[7],inactive
same,outcome,[9],inactive
same,outcome,[17],inactive
CC=Cc1ccc2c(c1)OCO2,outcome,[20],inactive
same,outcome,[3],inactive
same,outcome,[4],inactive
same,outcome,[5],inactive
same,outcome,[6],inactive
same,outcome,[8],inactive
same,outcome,[16],inactive
same,outcome,[10],inactive
same,outcome,[11],inactive
same,outcome,[17],inactive
same,outcome,[14],inactive
same,outcome,[18],inactive
O=C(O)CCl,outcome,[20],inactive
same,outcome,[1],inactive
same,outcome,[2],inactive
same,outcome,[3],inactive
same,outcome,[19],inactive
same,outcome,[5],inactive
same,outcome,[6],inactive
same,outcome,[8],inactive
same,outcome,[9],inactive
same,outcome,[16],inactive
same,outcome,[11],inactive
same,outcome,[17],inactive
